What all share (assay): DAPPL (digital affinity profiling via proximity ligation, sequencing); 10 mM Tris-HCl pH 7.5, 50 mM NaCl, 1 mM DTT, 4% glycerol, room temperature, 30 min; GST-TFs on glutathione beads, 16-mer random dsDNA library, 0.1% formaldehyde crosslink after washing; high values mean tight binding
Settings in all cases: protein: recombinant; tags: N-terminal GST; dsDNA, one strand shown

The target of one test is T1, ELK1 (Homo sapiens, UniProt P19419 1-428).
T1 sequence: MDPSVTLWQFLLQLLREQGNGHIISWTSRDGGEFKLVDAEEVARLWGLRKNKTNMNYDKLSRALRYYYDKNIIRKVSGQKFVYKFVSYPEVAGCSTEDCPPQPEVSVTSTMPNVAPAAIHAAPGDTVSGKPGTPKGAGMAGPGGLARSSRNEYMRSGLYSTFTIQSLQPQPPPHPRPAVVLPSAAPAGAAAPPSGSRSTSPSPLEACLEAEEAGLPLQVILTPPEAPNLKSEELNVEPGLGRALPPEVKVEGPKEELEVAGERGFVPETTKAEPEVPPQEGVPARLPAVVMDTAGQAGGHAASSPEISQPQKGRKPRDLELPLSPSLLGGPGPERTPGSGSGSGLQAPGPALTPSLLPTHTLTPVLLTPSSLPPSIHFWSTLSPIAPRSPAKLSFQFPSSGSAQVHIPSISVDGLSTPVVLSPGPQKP
Put shortly: (§1)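 Beads coated with glutathione captured GST-fused human transcription factors that had been expressed in yeast, and the factors were then given DNA barcodes and pooled with a tag-only sample. The pools were incubated with 200 nmole of a random double-stranded 16-mer DNA library in Tris/NaCl/DTT/glycerol buffer for 30 min at room temperature, washed, crosslinked with 0.1% formaldehyde and proximity-ligated with BsaI/T4 ligase at 37 °C for 1 h. PCR amplification and Illumina NextSeq500 sequencing came last. Binding signal is each hexamer's read frequency for a factor divided by its frequency for the tag-only sample.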

The target of another test is T2, GABPA (Homo sapiens, UniProt Q06546 1-454).
T2 sequence: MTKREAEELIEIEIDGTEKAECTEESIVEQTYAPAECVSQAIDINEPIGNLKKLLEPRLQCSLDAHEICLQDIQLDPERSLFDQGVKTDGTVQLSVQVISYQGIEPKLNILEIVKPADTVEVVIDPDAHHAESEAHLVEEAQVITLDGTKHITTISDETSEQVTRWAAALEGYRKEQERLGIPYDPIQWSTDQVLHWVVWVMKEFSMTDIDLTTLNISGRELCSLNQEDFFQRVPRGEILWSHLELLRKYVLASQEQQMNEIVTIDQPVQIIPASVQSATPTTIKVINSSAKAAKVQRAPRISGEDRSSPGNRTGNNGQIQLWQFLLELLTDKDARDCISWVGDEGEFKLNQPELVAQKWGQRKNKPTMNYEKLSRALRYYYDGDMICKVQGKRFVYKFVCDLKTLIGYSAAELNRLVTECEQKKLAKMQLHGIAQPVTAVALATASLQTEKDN
Put shortly:
as §1

The target of another test is T3, ERG (Homo sapiens, UniProt P11308 1-479).
T3 sequence: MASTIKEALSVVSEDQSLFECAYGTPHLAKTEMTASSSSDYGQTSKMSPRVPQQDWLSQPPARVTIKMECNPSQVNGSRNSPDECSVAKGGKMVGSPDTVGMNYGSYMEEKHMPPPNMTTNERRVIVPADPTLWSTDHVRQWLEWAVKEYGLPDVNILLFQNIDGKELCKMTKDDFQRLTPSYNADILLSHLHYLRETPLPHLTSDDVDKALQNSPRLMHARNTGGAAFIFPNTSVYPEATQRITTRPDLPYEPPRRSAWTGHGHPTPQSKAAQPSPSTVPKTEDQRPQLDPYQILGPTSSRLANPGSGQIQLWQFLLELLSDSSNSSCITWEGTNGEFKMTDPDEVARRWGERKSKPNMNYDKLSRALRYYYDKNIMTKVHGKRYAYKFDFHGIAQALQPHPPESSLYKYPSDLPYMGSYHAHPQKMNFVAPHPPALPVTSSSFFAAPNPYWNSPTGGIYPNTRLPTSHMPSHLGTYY
The gist of the method: as §1

For a further test, the target named is ELF1 (Homo sapiens, UniProt P32519 1-619). Put shortly: as §1
For a further test, the target named is T4, EHF (Homo sapiens, UniProt Q9NZC4 1-300).
T4 sequence: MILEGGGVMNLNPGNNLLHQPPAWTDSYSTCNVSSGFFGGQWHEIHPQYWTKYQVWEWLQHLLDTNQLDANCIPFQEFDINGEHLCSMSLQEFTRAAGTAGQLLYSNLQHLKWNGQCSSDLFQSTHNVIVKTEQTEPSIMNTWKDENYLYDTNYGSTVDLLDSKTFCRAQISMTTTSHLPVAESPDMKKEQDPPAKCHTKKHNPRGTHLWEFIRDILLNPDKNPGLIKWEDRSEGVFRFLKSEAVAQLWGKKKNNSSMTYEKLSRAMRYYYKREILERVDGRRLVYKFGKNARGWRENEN
Put shortly:
as §1

In the next test the target is SPI1 (Homo sapiens, UniProt P17947 1-270). Put shortly:
as §1

Another test concerns the target SPIB (Homo sapiens, UniProt Q01892 1-262). The gist of the method: as §1
The next test has as its target T5, FEV (Homo sapiens, UniProt Q99581 1-238).
T5 sequence: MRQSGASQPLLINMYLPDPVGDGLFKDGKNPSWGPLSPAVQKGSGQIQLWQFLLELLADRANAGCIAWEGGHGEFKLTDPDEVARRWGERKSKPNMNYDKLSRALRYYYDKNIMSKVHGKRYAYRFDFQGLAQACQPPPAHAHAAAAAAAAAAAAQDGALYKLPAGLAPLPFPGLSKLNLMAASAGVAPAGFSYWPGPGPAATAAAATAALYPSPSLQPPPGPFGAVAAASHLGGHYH
The gist of the method:
as §1

A further test deals with ETV5 (Homo sapiens, UniProt P41161 1-510). The gist of the method: as §1
The target of the next test is ELF4 (Homo sapiens, UniProt Q99607 1-663). The gist of the method:
as §1

A further test concerns the target T6, ELK4 (Homo sapiens, UniProt P28324-2 1-405).
T6 sequence: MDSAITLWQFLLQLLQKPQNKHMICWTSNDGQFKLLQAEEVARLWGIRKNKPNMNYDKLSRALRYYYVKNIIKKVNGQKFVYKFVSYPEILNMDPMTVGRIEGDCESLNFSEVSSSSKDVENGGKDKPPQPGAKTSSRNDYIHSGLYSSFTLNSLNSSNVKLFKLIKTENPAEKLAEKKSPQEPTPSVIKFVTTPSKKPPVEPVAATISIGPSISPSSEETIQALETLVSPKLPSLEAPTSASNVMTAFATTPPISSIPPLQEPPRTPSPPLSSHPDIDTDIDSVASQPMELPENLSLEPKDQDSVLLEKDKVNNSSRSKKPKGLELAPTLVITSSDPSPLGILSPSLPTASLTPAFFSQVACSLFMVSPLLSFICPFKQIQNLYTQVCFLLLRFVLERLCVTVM
Put shortly: as §1

In another test the target is T7, ETV2 (Homo sapiens, UniProt O00321 1-342).
T7 sequence: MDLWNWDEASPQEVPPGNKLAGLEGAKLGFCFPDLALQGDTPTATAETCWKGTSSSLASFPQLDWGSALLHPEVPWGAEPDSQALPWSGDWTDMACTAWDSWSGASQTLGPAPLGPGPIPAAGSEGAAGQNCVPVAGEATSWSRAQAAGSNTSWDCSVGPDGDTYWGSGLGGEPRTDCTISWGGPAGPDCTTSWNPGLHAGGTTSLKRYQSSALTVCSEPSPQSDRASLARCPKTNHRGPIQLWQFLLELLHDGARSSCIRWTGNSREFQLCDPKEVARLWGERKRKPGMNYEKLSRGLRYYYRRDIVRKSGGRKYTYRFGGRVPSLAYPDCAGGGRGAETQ
The gist of the method:
as §1

The next test deals with ETV1 (Homo sapiens, UniProt P50549 1-477). The gist of the method: as §1
A further test deals with T8, ERF (Homo sapiens, UniProt P50548 1-548).
T8 sequence: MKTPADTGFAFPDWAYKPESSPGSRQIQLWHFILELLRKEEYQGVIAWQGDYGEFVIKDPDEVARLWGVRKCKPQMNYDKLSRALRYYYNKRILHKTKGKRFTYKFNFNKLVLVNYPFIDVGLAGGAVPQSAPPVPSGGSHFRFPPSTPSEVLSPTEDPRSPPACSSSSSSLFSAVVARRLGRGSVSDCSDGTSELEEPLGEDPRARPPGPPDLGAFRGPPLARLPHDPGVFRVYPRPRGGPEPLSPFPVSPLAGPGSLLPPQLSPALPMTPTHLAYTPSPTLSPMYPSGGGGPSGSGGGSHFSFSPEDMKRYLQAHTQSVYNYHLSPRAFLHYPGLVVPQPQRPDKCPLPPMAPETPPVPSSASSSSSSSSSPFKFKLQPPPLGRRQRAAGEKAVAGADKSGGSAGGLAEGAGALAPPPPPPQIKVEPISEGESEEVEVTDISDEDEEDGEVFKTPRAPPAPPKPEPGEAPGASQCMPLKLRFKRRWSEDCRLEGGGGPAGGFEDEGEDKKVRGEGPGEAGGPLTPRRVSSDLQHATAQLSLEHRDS
Put shortly:
as §1

Another test has as its target T9, ETV3L (Homo sapiens, UniProt Q6ZN32 1-361).
T9 sequence: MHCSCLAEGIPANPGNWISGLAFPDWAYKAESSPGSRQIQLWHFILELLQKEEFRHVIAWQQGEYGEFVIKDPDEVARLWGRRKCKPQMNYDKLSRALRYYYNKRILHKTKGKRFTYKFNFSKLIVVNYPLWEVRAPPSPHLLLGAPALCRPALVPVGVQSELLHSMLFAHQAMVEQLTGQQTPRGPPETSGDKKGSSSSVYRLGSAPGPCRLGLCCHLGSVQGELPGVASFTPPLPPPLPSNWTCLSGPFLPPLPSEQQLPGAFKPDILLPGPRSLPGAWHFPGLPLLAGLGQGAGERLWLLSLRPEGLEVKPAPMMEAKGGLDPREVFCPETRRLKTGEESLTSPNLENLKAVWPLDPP
The gist of the method: as §1

For the next test, the target named is T10, ETS2 (Homo sapiens, UniProt P15036 1-469).
T10 sequence: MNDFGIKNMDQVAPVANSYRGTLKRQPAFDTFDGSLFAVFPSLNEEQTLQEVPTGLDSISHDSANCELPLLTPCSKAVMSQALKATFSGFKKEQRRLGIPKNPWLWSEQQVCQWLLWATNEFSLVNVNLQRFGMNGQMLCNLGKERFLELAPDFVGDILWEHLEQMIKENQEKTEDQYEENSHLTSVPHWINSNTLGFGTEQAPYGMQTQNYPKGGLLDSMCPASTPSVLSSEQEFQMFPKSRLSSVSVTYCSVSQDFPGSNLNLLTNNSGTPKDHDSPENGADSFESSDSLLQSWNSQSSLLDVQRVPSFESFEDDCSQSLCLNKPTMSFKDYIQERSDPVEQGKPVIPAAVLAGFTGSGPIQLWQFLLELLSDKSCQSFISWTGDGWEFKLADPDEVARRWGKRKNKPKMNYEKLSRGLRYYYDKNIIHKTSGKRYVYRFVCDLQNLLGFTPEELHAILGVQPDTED
Put shortly:
as §1

The target of the next test is T11, SPDEF (Homo sapiens, UniProt O95238 1-335).
T11 sequence: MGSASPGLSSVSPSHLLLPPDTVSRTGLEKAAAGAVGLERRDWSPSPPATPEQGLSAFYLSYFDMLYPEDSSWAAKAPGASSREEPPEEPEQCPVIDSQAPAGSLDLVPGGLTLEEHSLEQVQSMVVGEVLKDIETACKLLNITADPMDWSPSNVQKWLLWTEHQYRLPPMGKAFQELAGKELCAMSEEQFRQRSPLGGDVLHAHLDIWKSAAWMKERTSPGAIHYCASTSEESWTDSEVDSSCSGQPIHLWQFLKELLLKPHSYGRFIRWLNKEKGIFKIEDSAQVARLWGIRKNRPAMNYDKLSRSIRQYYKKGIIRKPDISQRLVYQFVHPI
The gist of the method:
as §1

Another test has as its target T12, ETV7 (Homo sapiens, UniProt Q9Y603 1-341).
T12 sequence: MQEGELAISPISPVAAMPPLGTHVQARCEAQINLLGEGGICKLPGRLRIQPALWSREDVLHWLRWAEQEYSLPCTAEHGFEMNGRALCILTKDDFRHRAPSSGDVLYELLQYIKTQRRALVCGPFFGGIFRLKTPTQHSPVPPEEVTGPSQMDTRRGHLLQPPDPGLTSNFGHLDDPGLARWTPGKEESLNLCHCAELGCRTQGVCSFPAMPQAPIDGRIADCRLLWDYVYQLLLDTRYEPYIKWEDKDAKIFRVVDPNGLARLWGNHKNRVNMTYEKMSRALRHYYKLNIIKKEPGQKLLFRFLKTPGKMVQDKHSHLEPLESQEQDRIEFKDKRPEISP
The gist of the method:
as §1

For the next test, the target named is T13, ETV3 (Homo sapiens, UniProt P41162-2 1-143).
T13 sequence: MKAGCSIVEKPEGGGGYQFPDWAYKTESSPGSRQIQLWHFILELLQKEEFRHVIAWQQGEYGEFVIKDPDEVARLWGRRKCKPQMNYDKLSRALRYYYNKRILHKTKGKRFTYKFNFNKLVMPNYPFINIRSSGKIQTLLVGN
The gist of the method:
as §1

A further test deals with ETV6 (Homo sapiens, UniProt P41212 1-452). The gist of the method: as §1
Sequence of ETV6 (P41212 whole entry): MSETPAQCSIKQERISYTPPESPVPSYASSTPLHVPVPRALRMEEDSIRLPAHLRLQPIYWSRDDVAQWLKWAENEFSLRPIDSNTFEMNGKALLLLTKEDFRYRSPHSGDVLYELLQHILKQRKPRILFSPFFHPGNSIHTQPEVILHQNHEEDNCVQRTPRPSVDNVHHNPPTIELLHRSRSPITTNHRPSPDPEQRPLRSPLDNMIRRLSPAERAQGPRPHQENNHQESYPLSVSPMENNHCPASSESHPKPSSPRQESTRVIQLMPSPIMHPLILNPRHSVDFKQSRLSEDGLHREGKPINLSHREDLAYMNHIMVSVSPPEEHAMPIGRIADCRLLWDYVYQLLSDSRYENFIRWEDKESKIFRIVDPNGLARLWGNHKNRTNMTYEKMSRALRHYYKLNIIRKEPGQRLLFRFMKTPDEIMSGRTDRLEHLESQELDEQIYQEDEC

Sequence of ELF4 (Q99607 whole entry): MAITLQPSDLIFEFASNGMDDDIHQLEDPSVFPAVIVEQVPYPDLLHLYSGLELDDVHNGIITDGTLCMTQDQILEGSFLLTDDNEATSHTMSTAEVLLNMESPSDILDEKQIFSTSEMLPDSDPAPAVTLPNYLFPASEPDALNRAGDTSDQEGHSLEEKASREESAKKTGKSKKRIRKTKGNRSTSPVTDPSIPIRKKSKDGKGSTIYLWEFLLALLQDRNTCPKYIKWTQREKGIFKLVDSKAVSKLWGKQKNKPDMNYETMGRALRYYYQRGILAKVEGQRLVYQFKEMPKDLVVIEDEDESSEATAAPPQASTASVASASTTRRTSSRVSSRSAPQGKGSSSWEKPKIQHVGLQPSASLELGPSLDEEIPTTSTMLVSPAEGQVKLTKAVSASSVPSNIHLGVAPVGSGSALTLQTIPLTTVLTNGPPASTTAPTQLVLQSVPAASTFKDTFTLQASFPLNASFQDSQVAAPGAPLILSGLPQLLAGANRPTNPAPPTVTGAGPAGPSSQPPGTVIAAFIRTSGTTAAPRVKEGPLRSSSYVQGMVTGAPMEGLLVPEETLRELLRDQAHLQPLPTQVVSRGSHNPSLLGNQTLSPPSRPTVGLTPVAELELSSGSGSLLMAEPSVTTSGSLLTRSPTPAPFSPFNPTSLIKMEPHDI
Sequence of ELF1 (P32519 whole entry): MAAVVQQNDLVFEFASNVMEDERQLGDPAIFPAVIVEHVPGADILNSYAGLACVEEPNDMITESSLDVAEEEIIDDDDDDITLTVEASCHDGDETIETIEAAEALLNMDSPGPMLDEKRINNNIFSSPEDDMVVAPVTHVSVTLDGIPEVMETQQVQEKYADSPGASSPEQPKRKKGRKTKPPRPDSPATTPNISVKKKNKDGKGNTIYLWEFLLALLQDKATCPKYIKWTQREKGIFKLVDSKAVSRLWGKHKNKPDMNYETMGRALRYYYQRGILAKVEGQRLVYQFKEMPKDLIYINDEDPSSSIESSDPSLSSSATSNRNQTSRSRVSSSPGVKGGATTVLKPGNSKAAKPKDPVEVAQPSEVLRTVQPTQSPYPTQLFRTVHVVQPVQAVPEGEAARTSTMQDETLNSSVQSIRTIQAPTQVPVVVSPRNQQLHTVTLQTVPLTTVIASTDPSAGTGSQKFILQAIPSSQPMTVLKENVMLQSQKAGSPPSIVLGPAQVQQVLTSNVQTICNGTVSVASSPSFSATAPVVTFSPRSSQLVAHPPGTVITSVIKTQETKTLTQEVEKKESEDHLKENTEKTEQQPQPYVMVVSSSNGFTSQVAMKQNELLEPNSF
Sequence of SPIB (Q01892 whole entry): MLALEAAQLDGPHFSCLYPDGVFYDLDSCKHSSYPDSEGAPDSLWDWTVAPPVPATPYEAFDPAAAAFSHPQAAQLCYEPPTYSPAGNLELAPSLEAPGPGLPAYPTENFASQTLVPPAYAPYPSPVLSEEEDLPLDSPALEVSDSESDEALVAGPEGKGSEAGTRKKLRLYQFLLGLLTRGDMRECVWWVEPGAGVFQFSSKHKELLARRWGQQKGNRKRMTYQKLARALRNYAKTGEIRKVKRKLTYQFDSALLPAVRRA
Sequence of ETV5 (P41161 whole entry): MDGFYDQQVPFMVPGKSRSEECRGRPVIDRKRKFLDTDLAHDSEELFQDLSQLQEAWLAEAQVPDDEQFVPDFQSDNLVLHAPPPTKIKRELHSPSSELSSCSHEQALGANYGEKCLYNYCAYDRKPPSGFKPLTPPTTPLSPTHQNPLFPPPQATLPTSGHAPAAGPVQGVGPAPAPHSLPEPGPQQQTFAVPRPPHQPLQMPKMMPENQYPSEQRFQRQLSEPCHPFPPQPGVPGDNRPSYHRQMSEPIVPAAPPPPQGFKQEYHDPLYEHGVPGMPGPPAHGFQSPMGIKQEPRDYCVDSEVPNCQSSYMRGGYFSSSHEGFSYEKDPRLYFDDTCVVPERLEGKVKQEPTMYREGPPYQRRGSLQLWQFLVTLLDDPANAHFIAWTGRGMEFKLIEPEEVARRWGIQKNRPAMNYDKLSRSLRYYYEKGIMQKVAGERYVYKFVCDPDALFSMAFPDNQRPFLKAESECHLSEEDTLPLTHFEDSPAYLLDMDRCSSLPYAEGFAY
Sequence of ETV1 (P50549 whole entry): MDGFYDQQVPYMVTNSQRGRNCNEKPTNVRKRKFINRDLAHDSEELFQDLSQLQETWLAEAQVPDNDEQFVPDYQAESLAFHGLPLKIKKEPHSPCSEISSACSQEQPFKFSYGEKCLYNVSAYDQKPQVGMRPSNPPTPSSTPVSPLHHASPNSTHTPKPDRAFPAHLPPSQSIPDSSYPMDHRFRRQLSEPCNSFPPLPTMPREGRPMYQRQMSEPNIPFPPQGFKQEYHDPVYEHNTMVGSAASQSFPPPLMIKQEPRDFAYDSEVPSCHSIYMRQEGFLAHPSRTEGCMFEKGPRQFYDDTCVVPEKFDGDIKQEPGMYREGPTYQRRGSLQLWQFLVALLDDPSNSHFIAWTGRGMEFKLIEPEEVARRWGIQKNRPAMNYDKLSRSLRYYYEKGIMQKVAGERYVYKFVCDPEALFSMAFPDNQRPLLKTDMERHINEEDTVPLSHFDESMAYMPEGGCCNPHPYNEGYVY

TGGGGT: the binding signal with ELK1 was 1.05 fold enrichment (6-mer frequency, TF over GST control); in the test with GABPA it was 1.12 fold enrichment (6-mer frequency, TF over GST control); with ERG, 1.1 fold enrichment (6-mer frequency, TF over GST control); with ELF1 it was 1.09 fold enrichment (6-mer frequency, TF over GST control); in the test with EHF, 1.03 fold enrichment (6-mer frequency, TF over GST control); in the test with SPI1 it was 1.04 fold enrichment (6-mer frequency, TF over GST control). The binding signal in the test with SPIB was 1.09 fold enrichment (6-mer frequency, TF over GST control); with FEV it was 1.02 fold enrichment (6-mer frequency, TF over GST control); in the test with ETV5, 1.13 fold enrichment (6-mer frequency, TF over GST control); with ELF4, 1.08 fold enrichment (6-mer frequency, TF over GST control); with ELK4 it was 1.21 fold enrichment (6-mer frequency, TF over GST control); with ETV2, 1.08 fold enrichment (6-mer frequency, TF over GST control). In addition, the binding signal with ETV1 is 1.14 fold enrichment (6-mer frequency, TF over GST control); in the test with ERF, 1.02 fold enrichment (6-mer frequency, TF over GST control); with ETV3L, 1.2 fold enrichment (6-mer frequency, TF over GST control); in the test with ETS2 it was 1.2 fold enrichment (6-mer frequency, TF over GST control); with SPDEF, 1.08 fold enrichment (6-mer frequency, TF over GST control); in the test with ETV7, 1.05 fold enrichment (6-mer frequency, TF over GST control). Moreover, the binding signal with ETV3 was 1.14 fold enrichment (6-mer frequency, TF over GST control); in the test with ETV6, 1.09 fold enrichment (6-mer frequency, TF over GST control).

These data come from PMC7862700, “An all-to-all approach to the identification of sequence-specific readers for epigenetic DNA modifications on cytosine”.
